In PubChem BioAssay (Tox21):
Results filed as inconclusive are left out. A call without a number means that no potency is given here. Values without a mark were called inactive. The source made the active and inactive calls. The call rests on the fitted dose curve; in most records, active means well fitted cell-killing curve with a large enough effect in the repeat runs; inconclusive means weak or mixed curves, or effect the other way; inactive means flat fitted curve, though single readings scatter.

Experiment: cAMP Responsive Elements (CRE) small molecule antagonists, cell-based qHTS assay: qHTS cell viability counter screen (AID 2060913); further: nearly all actives have a fitted effect of over 40% in size
Conditions: CRE-bla HEK293T viability, CellTiter-Glo luminescence, 5 h; series mostly up to 92.4 µM
Outline: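 CRE-bla HEK293T cells (2,000/well, 18 h) given compound plus NKH477 0.25 uM final for 3 h at 37C; viability counter-screen by CellTiter-Glo luminescence in same wells after 30 min.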

SMILES | Potency | viability change, negative = cytotoxic
SCCSCCS | inactive | 
CC(C(O)c1ccc(O)cc1)N1CCC(Cc2ccccc2)CC1 (stereo not drawn) | inactive | 
CC[N+](CC)(CC(=O)Nc1c(C)cccc1C)Cc1ccccc1 | inactive | 
Cc1cc(C)c(S(=O)(=O)O)cc1N=Nc1cc(S(=O)(=O)O)c2ccccc2c1O | inactive | 
CCc1cccc(N(C)C(N)=Nc2cccc3ccccc23)c1 | inactive | 
COc1ccc([C@@H]2Sc3ccccc3NC(=O)[C@@H]2O)cc1 | inactive | 
CC(C)(C#N)c1cc(Cn2cncn2)cc(C(C)(C)C#N)c1 | inactive | 
CCCCCCCCCCCCCc1ccccc1 | inactive | 
COC(=O)/C=C(\C)CCC=C(C)C | inactive | 
CC1(C)C(=O)N(Cl)C(=O)N1Br | inactive | 
O=c1cc[nH]c(=S)[nH]1 | inactive | 
FB(F)F | inactive | 
O=C(O)CCn1c2c(c3ccccc31)C[C@H](NS(=O)(=O)c1ccc(F)cc1)CC2 | inactive | 
CC(=O)/C=C/C=C1/C2CCC(C2)C1(C)C (stereo not drawn) | inactive | 
CN1CC(=O)NC1=N | inactive | 
C1C2OC2C2C1C1CC2C2OC12 (stereo not drawn) | inactive | 
CCOc1ccccc1OCC1CNCCO1 (stereo not drawn) | inactive | 
CN1CCN(CC(=O)N2c3ccccc3C(=O)Nc3cccnc32)CC1 |  | 8.13% [at 8.39 µM]
O=C(O)CSCC(=O)NC1CCSC1=O (stereo not drawn) | inactive | 
CCCCC1=NC2(CCCC2)C(=O)N1Cc1ccc(-c2ccccc2-c2nn[nH]n2)cc1 | inactive | 
C(=C\c1ccccc1)/CN1CCN(C(c2ccccc2)c2ccccc2)CC1 | inactive | 
O=C(Nc1ccc(Cl)cc1)Nc1ccc(Cl)c(Cl)c1 | inactive | 
C/C=C(\C)C=O | inactive | 
